Measurements as given in the supplement of paper PMC11732987, “Enantioselective OTUD7B fragment discovery through chemoproteomics screening and high-throughput optimisation” (Communications Chemistry, 2025).

Tests used:
Experiment in all cases: log2 ratio of Biotin-Ahx-Ub-VS probe labelling (fragment/DMSO); higher = less target engagement (more negative = stronger competition), active = hit call of the paper (q ≤ 0.05, log2 ratio ≤ -1)
Conditions in all cases: compound concentration: 200 uM; treatment time: 3 h
USP19 = biological target: T1, USP19 (UniProt O94966)
T1 sequence (whole entry): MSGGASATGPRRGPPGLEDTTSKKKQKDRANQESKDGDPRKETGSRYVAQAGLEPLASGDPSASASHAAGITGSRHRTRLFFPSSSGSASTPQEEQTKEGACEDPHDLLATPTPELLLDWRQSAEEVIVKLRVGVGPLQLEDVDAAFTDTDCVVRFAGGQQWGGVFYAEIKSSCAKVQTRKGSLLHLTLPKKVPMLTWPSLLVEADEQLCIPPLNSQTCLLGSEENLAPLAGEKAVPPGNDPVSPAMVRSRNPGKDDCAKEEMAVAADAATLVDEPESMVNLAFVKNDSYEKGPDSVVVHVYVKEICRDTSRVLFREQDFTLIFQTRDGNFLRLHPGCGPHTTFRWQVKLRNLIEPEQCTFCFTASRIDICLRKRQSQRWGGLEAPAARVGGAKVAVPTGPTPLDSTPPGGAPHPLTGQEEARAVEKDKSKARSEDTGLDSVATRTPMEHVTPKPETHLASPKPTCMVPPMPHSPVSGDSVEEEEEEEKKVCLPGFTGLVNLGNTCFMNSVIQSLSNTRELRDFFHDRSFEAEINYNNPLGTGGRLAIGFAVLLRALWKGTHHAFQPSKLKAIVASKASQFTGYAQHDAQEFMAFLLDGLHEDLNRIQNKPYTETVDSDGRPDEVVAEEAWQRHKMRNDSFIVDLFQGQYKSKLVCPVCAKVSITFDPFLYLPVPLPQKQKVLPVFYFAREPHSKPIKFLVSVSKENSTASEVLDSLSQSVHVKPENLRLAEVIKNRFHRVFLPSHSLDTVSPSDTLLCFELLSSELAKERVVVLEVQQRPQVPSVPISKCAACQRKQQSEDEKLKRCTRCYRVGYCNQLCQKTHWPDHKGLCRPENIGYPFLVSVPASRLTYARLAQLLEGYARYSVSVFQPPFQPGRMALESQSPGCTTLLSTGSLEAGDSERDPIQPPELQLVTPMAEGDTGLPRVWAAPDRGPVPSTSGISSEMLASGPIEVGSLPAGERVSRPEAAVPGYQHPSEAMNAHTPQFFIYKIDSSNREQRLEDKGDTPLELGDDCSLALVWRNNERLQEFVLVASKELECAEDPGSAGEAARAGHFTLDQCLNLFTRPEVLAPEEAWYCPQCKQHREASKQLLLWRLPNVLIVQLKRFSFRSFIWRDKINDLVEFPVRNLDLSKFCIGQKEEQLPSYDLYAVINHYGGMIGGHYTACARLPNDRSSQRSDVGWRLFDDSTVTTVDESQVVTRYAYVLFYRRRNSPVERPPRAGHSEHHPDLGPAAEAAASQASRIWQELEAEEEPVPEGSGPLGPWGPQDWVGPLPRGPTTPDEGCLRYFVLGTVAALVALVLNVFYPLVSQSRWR
Outline: (§1)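 Triplicate samples of HEK293T lysate, 495 µg each, received fragment at 200 µM or vehicle for 3 h, followed by Biotin-Ahx-Ub-VS (0.5 µM final) for 1 h. After NeutrAvidin enrichment of labelled DUBs and LysC/trypsin digestion, peptides were run by diaPASEF LC-MS/MS. The values are average log2 fragment/vehicle ratios from global-median-normalised Spectronaut label-free quantities, tested by unpaired t-test on proteins having ≥2 unique peptides.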

USP22 = biological target: T2, USP22 (UniProt Q9UPT9)
T2 sequence (whole entry): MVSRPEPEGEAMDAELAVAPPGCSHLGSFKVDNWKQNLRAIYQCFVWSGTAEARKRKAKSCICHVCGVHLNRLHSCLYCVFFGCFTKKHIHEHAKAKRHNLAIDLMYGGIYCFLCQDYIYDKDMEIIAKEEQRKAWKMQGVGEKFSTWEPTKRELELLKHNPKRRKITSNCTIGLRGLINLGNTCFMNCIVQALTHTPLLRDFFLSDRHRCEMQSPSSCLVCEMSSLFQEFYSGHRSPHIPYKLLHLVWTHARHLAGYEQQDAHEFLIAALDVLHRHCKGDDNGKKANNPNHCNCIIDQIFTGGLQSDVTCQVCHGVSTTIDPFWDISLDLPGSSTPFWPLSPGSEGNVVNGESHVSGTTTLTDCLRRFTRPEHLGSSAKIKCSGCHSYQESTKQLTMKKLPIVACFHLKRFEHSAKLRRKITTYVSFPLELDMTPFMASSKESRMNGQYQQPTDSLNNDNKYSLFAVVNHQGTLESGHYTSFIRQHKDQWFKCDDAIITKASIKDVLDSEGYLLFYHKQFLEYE
Outline: as §1

USP24 = USP24 (UniProt Q9UPU5)
Sequence of USP24 (Q9UPU5 whole entry): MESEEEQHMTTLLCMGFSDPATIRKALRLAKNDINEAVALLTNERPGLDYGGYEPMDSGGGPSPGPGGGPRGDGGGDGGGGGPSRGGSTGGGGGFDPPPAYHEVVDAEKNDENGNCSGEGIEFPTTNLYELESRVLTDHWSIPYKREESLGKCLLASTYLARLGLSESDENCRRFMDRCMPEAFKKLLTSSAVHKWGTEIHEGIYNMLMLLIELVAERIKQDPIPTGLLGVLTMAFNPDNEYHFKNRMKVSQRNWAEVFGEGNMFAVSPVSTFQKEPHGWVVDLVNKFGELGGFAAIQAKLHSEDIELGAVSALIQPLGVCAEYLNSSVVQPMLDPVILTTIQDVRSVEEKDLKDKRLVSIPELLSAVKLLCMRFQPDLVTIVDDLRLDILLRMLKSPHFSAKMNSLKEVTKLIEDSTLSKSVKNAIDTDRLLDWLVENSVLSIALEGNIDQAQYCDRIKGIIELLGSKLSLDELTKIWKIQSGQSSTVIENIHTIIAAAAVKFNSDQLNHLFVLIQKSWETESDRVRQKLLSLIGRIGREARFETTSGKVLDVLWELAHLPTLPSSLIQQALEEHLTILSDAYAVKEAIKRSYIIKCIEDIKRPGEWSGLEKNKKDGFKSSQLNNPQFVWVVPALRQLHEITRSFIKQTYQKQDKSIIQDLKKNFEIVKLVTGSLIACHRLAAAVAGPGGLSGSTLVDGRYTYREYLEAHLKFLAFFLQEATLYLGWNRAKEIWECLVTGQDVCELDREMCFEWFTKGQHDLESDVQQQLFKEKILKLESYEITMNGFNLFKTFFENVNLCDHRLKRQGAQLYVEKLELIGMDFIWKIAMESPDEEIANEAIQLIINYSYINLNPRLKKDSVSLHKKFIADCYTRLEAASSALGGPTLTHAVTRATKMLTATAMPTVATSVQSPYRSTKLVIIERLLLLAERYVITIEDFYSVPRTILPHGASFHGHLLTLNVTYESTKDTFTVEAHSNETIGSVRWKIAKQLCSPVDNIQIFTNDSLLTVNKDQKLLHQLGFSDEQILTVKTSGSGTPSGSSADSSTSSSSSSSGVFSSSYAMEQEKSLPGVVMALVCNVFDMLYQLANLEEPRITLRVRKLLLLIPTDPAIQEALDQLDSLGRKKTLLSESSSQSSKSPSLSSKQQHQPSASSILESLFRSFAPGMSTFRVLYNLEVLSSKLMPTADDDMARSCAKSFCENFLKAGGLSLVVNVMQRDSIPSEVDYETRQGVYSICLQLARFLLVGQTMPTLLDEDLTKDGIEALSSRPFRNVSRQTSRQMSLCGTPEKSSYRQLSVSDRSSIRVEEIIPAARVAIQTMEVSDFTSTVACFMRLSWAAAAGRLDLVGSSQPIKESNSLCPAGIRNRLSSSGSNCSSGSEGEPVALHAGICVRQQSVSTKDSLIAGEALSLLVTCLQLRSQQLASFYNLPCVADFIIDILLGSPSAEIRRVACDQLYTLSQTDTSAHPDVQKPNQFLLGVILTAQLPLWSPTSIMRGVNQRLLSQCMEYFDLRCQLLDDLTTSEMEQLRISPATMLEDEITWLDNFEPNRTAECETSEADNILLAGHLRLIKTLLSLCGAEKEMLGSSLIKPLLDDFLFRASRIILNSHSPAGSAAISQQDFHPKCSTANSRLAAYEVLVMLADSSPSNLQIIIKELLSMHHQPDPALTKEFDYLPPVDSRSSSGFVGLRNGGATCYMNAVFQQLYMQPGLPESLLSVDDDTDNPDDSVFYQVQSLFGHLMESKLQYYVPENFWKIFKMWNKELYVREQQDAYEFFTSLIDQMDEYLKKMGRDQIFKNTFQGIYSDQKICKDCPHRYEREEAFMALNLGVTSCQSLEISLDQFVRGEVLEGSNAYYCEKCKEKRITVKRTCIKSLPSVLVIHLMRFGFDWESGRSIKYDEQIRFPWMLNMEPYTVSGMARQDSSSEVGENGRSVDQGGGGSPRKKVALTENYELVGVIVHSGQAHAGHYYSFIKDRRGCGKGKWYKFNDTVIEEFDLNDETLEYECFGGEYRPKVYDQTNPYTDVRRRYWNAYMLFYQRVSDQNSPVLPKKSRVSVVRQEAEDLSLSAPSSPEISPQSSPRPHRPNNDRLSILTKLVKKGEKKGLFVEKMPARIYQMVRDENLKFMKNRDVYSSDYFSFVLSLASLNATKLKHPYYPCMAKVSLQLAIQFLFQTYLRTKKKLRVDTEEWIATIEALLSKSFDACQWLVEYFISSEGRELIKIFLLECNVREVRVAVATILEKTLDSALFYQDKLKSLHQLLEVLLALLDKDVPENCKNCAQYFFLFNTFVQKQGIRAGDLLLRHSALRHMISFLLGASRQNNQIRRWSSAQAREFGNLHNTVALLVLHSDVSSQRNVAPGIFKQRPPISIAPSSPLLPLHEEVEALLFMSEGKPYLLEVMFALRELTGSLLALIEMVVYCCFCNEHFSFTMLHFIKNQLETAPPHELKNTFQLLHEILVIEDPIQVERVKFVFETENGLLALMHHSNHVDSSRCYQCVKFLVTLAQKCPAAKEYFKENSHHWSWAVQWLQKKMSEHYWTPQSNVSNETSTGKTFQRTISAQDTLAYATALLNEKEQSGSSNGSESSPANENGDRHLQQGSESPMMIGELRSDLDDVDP
Outline: as §1

USP25 = biological target: T3, USP25 (UniProt Q9UHP3)
T3 sequence (whole entry): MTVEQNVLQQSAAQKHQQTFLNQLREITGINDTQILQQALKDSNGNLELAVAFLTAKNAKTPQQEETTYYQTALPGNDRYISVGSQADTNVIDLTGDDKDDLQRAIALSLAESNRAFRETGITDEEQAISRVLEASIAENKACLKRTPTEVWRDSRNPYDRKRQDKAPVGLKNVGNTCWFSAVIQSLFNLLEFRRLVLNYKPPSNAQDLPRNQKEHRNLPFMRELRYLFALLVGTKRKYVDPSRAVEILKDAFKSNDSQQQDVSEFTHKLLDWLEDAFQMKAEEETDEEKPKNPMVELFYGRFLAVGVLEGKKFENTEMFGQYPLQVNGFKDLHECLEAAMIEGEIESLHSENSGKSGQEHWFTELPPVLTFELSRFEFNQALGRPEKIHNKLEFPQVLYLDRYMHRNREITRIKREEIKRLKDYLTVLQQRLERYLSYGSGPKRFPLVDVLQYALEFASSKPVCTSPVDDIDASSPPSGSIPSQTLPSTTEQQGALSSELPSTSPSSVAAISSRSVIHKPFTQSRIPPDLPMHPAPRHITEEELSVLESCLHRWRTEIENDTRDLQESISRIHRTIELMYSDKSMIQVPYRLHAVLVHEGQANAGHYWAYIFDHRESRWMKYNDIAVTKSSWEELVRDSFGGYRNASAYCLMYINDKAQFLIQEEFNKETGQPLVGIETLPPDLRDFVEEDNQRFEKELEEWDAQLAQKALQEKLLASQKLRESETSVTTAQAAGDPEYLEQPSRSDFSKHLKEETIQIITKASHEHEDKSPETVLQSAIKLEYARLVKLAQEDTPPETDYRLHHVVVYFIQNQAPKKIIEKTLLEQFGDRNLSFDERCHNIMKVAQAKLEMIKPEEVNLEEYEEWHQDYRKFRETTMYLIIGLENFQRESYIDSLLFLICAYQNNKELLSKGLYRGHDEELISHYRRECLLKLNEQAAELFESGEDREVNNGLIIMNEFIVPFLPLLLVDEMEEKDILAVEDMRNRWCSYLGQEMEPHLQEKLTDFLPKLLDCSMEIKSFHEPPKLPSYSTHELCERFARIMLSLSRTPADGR
Outline: as §1

USP28 = biological target: T4, USP28 (UniProt Q96RU2)
T4 sequence (whole entry): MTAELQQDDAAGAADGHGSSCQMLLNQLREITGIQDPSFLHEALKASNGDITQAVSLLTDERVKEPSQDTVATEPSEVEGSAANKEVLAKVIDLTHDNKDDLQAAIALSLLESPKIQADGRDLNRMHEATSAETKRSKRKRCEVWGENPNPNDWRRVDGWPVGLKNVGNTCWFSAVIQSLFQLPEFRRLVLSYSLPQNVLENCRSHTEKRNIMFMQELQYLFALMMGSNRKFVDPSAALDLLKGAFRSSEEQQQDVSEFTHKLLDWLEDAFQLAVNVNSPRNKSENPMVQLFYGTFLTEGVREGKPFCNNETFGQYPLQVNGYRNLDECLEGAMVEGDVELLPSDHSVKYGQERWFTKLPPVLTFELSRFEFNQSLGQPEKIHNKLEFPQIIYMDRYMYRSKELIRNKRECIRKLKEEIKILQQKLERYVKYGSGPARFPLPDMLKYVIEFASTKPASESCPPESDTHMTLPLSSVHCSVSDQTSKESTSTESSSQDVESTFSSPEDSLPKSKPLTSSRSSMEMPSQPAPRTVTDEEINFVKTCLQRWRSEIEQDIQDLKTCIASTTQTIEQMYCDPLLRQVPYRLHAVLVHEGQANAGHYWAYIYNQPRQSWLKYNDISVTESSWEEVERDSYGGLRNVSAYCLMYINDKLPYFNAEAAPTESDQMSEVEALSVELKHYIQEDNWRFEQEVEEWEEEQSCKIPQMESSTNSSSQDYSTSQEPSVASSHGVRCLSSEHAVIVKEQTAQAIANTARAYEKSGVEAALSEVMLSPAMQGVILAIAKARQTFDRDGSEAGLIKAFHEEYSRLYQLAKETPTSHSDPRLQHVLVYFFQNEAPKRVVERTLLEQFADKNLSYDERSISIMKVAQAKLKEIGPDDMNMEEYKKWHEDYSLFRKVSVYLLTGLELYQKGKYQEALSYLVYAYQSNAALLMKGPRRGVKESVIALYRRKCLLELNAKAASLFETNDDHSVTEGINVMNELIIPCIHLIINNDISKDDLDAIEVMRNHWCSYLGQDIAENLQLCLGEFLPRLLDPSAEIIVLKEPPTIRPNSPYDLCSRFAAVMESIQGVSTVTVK
Outline: as §1

Measured: log2 ratio of Biotin-Ahx-Ub-VS probe labelling

O=C(CCl)NCC(=O)N1CCCC1
inactive: USP19 0.114 | USP22 -0.00438 | USP24 -0.074 | USP25 0.037 | USP28 -0.302
